The record followed here is PubChem BioAssay AID1851 (National Center for Advancing Translational Sciences (NCATS), 2009).

Values joined by “and” are separate entries in the source; they are usually repeats but may differ in a detail not shown here. Equal entries are not always repeated. Screen size: about 16,000 compounds; about 5,800 (36%) were called active. About 23% were inconclusive and are not listed. This is one part of the list. A number with no mark means an inactive call. Calls come from the whole dose curve; as a rule, active = well fitted curve in the direction sought with a large enough effect; inconclusive = small, poorly fitted or top-dose-only effect, or effect the other way; inactive = no such curve, though single readings can be large or run the other way.

Broadly, the AC50 is the midpoint of the concentration-response curve, whichever way the signal moves.
% is set by controls: 0 for no effect and ±100 for the full control effect.

Sequence of Cytochrome P450 2C19 (Homo sapiens) (P33261 whole entry, looked up): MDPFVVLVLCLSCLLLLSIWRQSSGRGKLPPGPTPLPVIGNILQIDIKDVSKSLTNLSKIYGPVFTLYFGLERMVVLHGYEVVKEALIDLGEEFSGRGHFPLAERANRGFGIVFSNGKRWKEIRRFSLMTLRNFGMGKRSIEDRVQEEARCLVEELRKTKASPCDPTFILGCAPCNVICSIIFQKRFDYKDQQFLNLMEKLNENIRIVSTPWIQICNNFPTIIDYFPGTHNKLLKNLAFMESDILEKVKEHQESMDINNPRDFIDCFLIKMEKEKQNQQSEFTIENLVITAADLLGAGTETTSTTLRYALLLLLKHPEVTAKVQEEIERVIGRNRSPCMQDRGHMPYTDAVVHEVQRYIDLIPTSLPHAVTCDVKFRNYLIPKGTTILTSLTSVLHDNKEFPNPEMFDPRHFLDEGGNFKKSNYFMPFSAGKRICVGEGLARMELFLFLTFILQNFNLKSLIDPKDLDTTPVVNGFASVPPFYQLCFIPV

This experiment concerns the target Cytochrome P450 2C19 (Homo sapiens) (UniProt P33261). The experiment in a line: Cytochrome panel assay with activity outcomes. The following applies: recombinant CYP, pro-luciferin dealkylation, luminescence, p450-cyp2c19; series mostly up to 57.1 µM. On the procedure:
The P450 gene superfamily is involved in the metabolism and clearance of xenobiotics. This assay used various human CYP P450 isozymes to measure the dealkylation of various pro-luciferin substrates to luciferin. The luciferin is then measured by luminescence after the addition of a luciferase detection reagent. Pro-luciferin substrate concentration in the assay was equal to its KM for its CYP P450 isozyme. Inhibitors and some substrates limit the production of luciferin, and decrease measured luminescence.
NCGC Assay Protocol Summary:
1, Reagent, 2 uL, Isozyme and Pro-Luciferin
2, Library compounds, 23 nl, 40 uM to 0.24 nM dilution series
3, Controls, 23 nl, Isozyme specific inhibitor
4, Reagent, 2 uL, NADPH regeneration solution
5, Incubation time, 60 min, Isozyme specific temperature
6, Reagent, 4ul, Detection reagent
7, Incubation time, 20 min, Isozyme specific temperature
8, Detection, 1 sec, ViewLux luminescent read
The luciferase-based P450-GloTM Screening Systems were obtained from Promega (Madison, WI) for CYP 1A2 (V9770), CYP 2C9 (V9790), CYP2 C19 (V9880), CYP 2D6 (V9890), and CYP 3A4 Luciferin-PPXE (V9910) and were adapted for 1,536-well microplates and an automated protocol. The control compounds furafylline for 1A2 (F124), sulfaphenazole for CYP 2C9 (S0758), ketoconazole for CYP 2C19 (K1003), quinidine for 2D6 (Q3625), and ketoconazole for 3A4 (K1003) were purchased from Sigma Aldrich (St. Louis, MO). Recombinant P450 enzymes were obtained from baculovirus constructs expressed in insect cells (BD/Gentest).
Medium-binding white solid Kalypsys plates used. Mixtures kept on ice. 1A2: 10 nM 1A2, 100 uM Luc-ME, 100 mM KPO4; 2C9: 10 nM 2C9, 100 uM Luc-H, 25 mM KPO4; 2C19: 5 nM 2C19, 10 uM Luc-H EGE, 50 mM KPO4; 2D6: 5 nM 2D6, 30 uM Luc-ME EGE, 100 mM KPO4; 3A4: 10 nM, 25 uM Luc-PPXE. All amounts are reflected in their final concentration, working concentration is 2x.
NADPH regeneration solution: 1.3 mM NADP+, 3.3 mM glucose-6-phosphate, 3.3 mM MgCl2, 0.4 U/mL glucose-6-phosphate dehydrogenase for all isozymes, 200 mM KPO4 for 3A4. Mixture prepared at RT but kept on ice during automated run.
RT incubation in auxilliary plate hotel for 1A2, 2D6, and 3A4; 37C for 2C9 and 2C19.
Keywords: P450, CYP1A2, CYP2C19, CYP2C9, CYP2D6, CYP3A4, Luciferase, MLSMR, MLSCN, NIH Roadmap, qHTS, NCGC
On to `COc1cccc(OCCCOc2ccccc2C(C)C)c1`, for which the AC50 was 3.16 µM (active).

As to `O=[N+]([O-])C1=CC=C2C(=NC3(CCCCC3)N2O)C1=NC1CCCCC1`, the AC50 is 3.16 µM (active).

As for `COc1ccc(C(=O)N2CCC[C@@]3(CCN(CC(C)C)C3)C2)cc1`, the AC50 result was “inactive”.

Take `O=c1c2ccccc2nc2n1CCC2`: the AC50 result is “inactive”.

Consider `Nc1ccc(C(=O)NCC(=O)O)cc1`, for which the AC50 entry was “inactive”.

Turning to `O=C(O)c1cc2c(o1)CCC/C2=N\O`, the AC50 result is “inactive”.

Consider `O=C1CC(c2cccs2)c2cc3c(cc2N1)OCO3` (stereo not drawn), for which the AC50 was 1.12 µM (active).

Turning to `COc1ccc(C[C@@H]2c3cc(OC)c(OC)cc3CC[N@+]2(C)CCC(=O)OCCCCCOC(=O)CC[N@@+]2(C)CCc3cc(OC)c(OC)cc3[C@H]2Cc2ccc(OC)c(OC)c2)cc1OC`, the AC50 entry is “inactive”.

Regarding `Cc1ccc(N2C(=O)CC(c3ccsc3)C3=C2CC(C)(C)CC3=O)cc1` (stereo not drawn), the half-maximal activity concentration (AC50) was 2.51 µM (active).

Regarding `O=C(CCNc1cccc(Cl)c1)c1cccs1`, the AC50 was 3.98 µM (active).

`O=C(NC(=S)N(CCCCO)C1CCCCC1)c1sc2ccccc2c1Cl`: the AC50 was 7.08 µM (active).

In the case of `COCC(=O)N1CCC2(CCCN(c3cccc(-c4ccccc4)c3)C2)CC1`, the AC50 was 15.8 µM (active).

`CCC1(C)Cc2c(sc3nnn(CC(=O)Nc4cccc5ccccc45)c(=O)c23)CO1` (stereo not drawn): the AC50 is 15.8 µM (active).

As to `CCC[C@H]1C(=O)N2C(N(C)C)=Nc3ccc(C)cc3N2C1=O`, the AC50 entry was “inactive”.

Take `Cc1cccc(OCCn2c(S(=O)(=O)O)nc3ccccc32)c1`: the AC50 result was “inactive”.

Consider `CCOc1cc(/C=C2\C(=O)N(Cc3ccc(C)cc3)C(C)=C2C(=O)OC)ccc1O`, for which the AC50 is 3.98 µM (active).

`COC(=O)CSc1cc(C(F)(F)F)nc(-c2ccccn2)n1`: the AC50 entry is “inactive”.

In the case of `Nc1nc(Cl)cc(N2CCC(c3cc(-c4ccc(Cl)cc4Cl)n[nH]3)CC2)n1`, the AC50 is 3.98 µM (active).

For `N/N=C1/CC(=O)NC(=O)N1`, the activity, negative = inhibition was -9.46% [at 11.4 µM].

As for `CCNc1ncc2nc(-c3cn(C)c4ccccc34)c(=O)n(C)c2n1`, the AC50 entry is “inactive”.

Take `CC(C)NC(=O)CC(=O)N/N=C/c1ccc(Br)cc1`: the AC50 was 3.55 µM (active).

For the compound `O=C(CC(c1ccccc1)c1ccccc1)NCC1CCCO1` (stereo not drawn), the AC50 was 14.1 µM (active).

As for `C=CCOc1c(Br)cc(CNc2ccc(NC(=O)C(C)C)c(OC)c2)cc1OC`, the AC50 was 3.55 µM (active).

With `S=C(NCc1ccccn1)Nc1cccc(Cl)c1`, the concentration at half-maximal activity (AC50) was 3.55 µM (active).

On to `N[C@@H](Cc1ccccc1)C(=O)O`, for which the activity, negative = inhibition was 8.56% [at 11.4 µM].

With `CCCSc1nc(SCC(=O)NCc2ccccc2)c2c3c(sc2n1)COC(C)(CC)C3` (stereo not drawn), the AC50 is 11.2 µM (active).

In the case of `CC(=O)N1CCC2(CCCN(Cc3ccccc3)C2)CC1`, the AC50 entry is “inactive”.

Consider `CN1CCN(c2ncnc3ccc(-c4ccccc4Cl)cc23)CC1`, for which the AC50 is 3.98 µM (active).

With `COC(=O)C/C=C\[C@@H](C)[C@@H](/C=N\O[C@@H](C)c1cn([C@H](CO)Cc2ccccc2)nn1)OC`, the activity, negative = inhibition is -27.6% [at 11.4 µM] and -8.78% [at 11.4 µM].

As to `CC(C)NC(=O)N1CC2(CCN(C(=O)c3ccco3)CC2)C1`, the AC50 entry was “inactive”.

Turning to `COc1ccc(N(C)S(=O)(=O)c2ccc3c(c2)CCC(=O)N3)cc1`, the AC50 is 6.31 µM (active).

In the case of `O=C(c1cccc(F)c1)N1CCC2(CCCN(Cc3nccs3)C2)CC1`, the AC50 result is “inactive”.

For `CC(=O)SC[C@@H](Cc1ccccc1)C(=O)NCC(=O)OCc1ccccc1`, the AC50 was 0.126 µM (active).

Regarding `CCCc1c(-c2ccc(O)cc2)nn(-c2ccc(O)cc2)c1-c1ccc(O)cc1`, the AC50 entry is “inactive”.

As to `CNc1ncnc2c1ncn2[C@@H]1O[C@H](CO)[C@@H](O)[C@@H]1O`, the AC50 result was “inactive”.

`COCCn1c(=O)c(-c2ccc(F)cc2)nc2cnc(N(C)C)nc21`: the AC50 result was “inactive”.

Consider `CCCCN(c1ccccc1)c1ncnc2c1cnn2C`, for which the activity, negative = inhibition was -9.3% [at 11.4 µM].

For `Cc1nc2ccccc2n1CC(=O)N/N=C\C=C\c1ccccc1`, the AC50 was 7.08 µM (active).

For the compound `O=c1c2ccccc2nnn1CSc1nnc(COc2ccc(Cl)cc2)n1Cc1ccco1`, the AC50 was 14.1 µM (active).

Consider `Cc1ccccc1-c1cncnc1Nc1ccc(F)cc1`, for which the AC50 was 5.01 µM (active).

On to `COc1ccc(C(=O)NC2(C(F)(F)F)C(=O)Nc3c2c(=O)[nH]c(=O)n3CCc2ccc(OC)c(OC)c2)cc1` (stereo not drawn), for which the AC50 result is “inactive”.

`COCCn1c(=O)c(-c2ccccc2)nc2cnc(Nc3cccc(OC)c3)nc21`: the AC50 result was “inactive”.

On to `O=S1(=O)C=C(Oc2ccc3ccccc3c2)c2ccccc21`, for which the AC50 was 3.55 µM (active).

Consider `CCCCCCCCCCCCCCSCC(=O)O`, for which the AC50 entry is “inactive”.

As to `COc1ccc(S(=O)(=O)N2CC3C4C=CC(C4)C3C2)cc1` (stereo not drawn), the AC50 is 0.891 µM (active).

On to `COCCNc1nc(-c2c(C)noc2C)nc2ccccc12`, for which the AC50 result was “inactive”.

Consider `CN1CC[C@@]2(CCCN(C(=O)c3cc(C(F)(F)F)cc(C(F)(F)F)c3)C2)C1`, for which the AC50 result was “inactive”.

As to `O=C(c1ccncc1)N1CCC2(CC1)CN(c1ncccn1)C2`, the AC50 result is “inactive”.
